# Source: PubChem (Broad Institute)
# Shown is part of a subset that was picked to be rich in hits.
# C diff HTS = C. difficile growth inhibition; AID 1259249; Clostridium difficile clinical isolate growth, OD600, 24 h; hits give low values; actives 0.25% (n = 86,000); growth activity, negative = inhibition, % at 16 µg/mL (by protocol);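 active means mean growth activity at or below -80% and every replicate also at or below -80%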
# Hits are given with their value; 0 = inactive; ! = not active in a repeat.
SMILES,C diff HTS
COc1ccc(CN2CC3(CCN(C(=O)C4CCC4)CC3)c3c(n(C)c4cc(OC)ccc34)[C@H]2CO)cc1,0
N#Cc1cccc(-c2ccc3c(c2)[C@@H]2[C@@H](CCN2Cc2cncnc2)[C@H](CO)N3)c1,0
c1ncc(-c2ccc(C3[C@@H]4CN(Cc5ccc6c(c5)OCO6)C[C@H]3N4)cc2)cn1 (stereo partly specified),0
N#Cc1ccc(-c2ccc3c(c2)[C@@H]2[C@@H](CCN2Cc2ccc4c(c2)OCO4)[C@@H](CO)N3)cc1,-102
N#Cc1ccc(-c2ccc3c(c2)[C@@H]2[C@@H](CCN2Cc2cncnc2)[C@@H](CO)N3)cc1,0
C/C=C/c1ccc(C2[C@@H]3CN(C(=O)Nc4ccccc4F)C[C@H]2N3)cc1 (stereo partly specified),0
COc1ccc(CN(C)C[C@@H]2Oc3c(NC(=O)CCCCCC(=O)Nc4ccccc4N)cccc3C(=O)N([C@@H](C)CO)C[C@H]2C)cc1,0
C[C@@H]1CCCCO[C@H](CN(C)Cc2ccc3c(c2)OCO3)[C@H](C)CN([C@@H](C)CO)C(=O)c2cc(NC(=O)Nc3ccc(C(F)(F)F)cc3)ccc2O1,0
C[C@@H]1CN([C@@H](C)CO)C(=O)Cc2cc(NC(=O)Nc3ccc4c(c3)OCO4)ccc2O[C@H]1CN(C)C(=O)Nc1ccc2c(c1)OCO2,0
C[C@@H]1CN([C@@H](C)CO)S(=O)(=O)c2ccc(/C=C/c3ccccc3)cc2O[C@H]1CN(C)Cc1ccc(C(=O)O)cc1,-97
C[C@@H]1CCCCO[C@H](CN(C)Cc2ccc3c(c2)OCO3)[C@@H](C)CN([C@@H](C)CO)C(=O)c2cc(NC(=O)Nc3ccc(C(F)(F)F)cc3)ccc2O1,-100
Cc1ccccc1-c1ccc(C2[C@@H]3CN(C(=O)Nc4ccc(F)cc4)C[C@H]2N3)cc1 (stereo partly specified),0
C[C@@H]1CN([C@H](C)CO)C(=O)c2cc(NC(=O)Nc3ccc(C(F)(F)F)cc3)ccc2O[C@@H](C)CCCCO[C@H]1CN(C)Cc1ccc2c(c1)OCO2,-100
C[C@@H]1CN([C@@H](C)CO)S(=O)(=O)c2ccc(C#CCC3CCCC3)cc2O[C@H]1CN(C)Cc1cccc(C(=O)O)c1,0
COc1ccc(NC(=O)N2CC[C@@H]3[C@@H](CO)N(C)c4ccc(Br)cc4[C@@H]32)cc1,0
COc1ccc(NC(=O)Nc2ccc3c(c2)C(=O)N([C@H](C)CO)C[C@H](C)[C@@H](CN(C)S(=O)(=O)c2c(C)noc2C)OCCCC[C@@H](C)O3)cc1,0
O=C(Nc1ccccc1F)N1C[C@@H]2N[C@H](C1)C2c1ccc(/C=C/c2ccccc2)cc1 (stereo partly specified),-97!
C/C=C/c1ccc(C2[C@@H]3CN(C(=O)Nc4ccc(F)cc4)C[C@H]2N3)cc1 (stereo partly specified),0
C[C@@H]1CN([C@@H](C)CO)C(=O)c2cc(NC(=O)Nc3ccc(C(F)(F)F)cc3)ccc2O[C@@H](C)CCCCO[C@H]1CN(C)Cc1ccc(C(F)(F)F)cc1,0
COc1cccc(-c2ccc3c(c2)[C@@H]2[C@@H](CCN2C(=O)Nc2ccccc2OC)[C@@H](CO)N3C)c1,-97
COc1ccccc1C#Cc1ccc2c(c1)[C@H]1[C@H](CCN1C(=O)c1ccncc1)[C@H](CO)N2,-100
C[C@@H]1CN([C@@H](C)CO)S(=O)(=O)c2ccc(/C=C/c3ccccc3)cc2O[C@@H]1CN(C)Cc1ccc(C(=O)O)cc1,0
COc1ccc(NC(=O)N2CC[C@@H]3[C@H]2c2cc(Br)ccc2N(C)[C@@H]3CO)cc1,-100
CCCNC(=O)N1CC2(C1)[C@H](c1ccccc1)[C@H](CO)N2Cc1ccccn1,0
COc1ccc2c3c(n(C)c2c1)[C@H](CO)N(Cc1nccs1)CC31CN(C(=O)CN(C)C)C1,0
SMILES,C diff HTS
COc1cccc(-c2ccc3c(c2)[C@H]2[C@H](CCN2C(=O)Nc2ccccc2OC)[C@H](CO)N3C)c1,0
C[C@H]1CN([C@@H](C)CO)C(=O)Cc2cc(NS(C)(=O)=O)ccc2O[C@H]1CN(C)Cc1ccccc1,0
C[C@H]1CN([C@@H](C)CO)S(=O)(=O)c2ccc(/C=C/c3ccccc3)cc2O[C@@H]1CN(C)Cc1ccc(C(=O)O)cc1,0
CCC(=O)Nc1ccc2c(c1)OC[C@H](C)N(Cc1ccccc1C(=O)O)C[C@H](C)[C@@H](OC)CN(C)C2=O,0
CC=Cc1ccc2n(c1=O)C[C@@H]1[C@@H](CO)[C@H](C(=O)NCc3ccccc3)[C@H]2N1Cc1ccccc1OC (mixture of isomers),0
COc1cccc(NC(=O)N(C)C[C@@H]2OCc3cn(nn3)CCCC(=O)N([C@@H](C)CO)C[C@@H]2C)c1,0
C[C@H]1CCCCO[C@H](CN(C)Cc2ccc3c(c2)OCO3)[C@@H](C)CN([C@@H](C)CO)C(=O)c2cc(NC(=O)Nc3ccc(C(F)(F)F)cc3)ccc2O1,0
COc1ccc(C#Cc2ccc3c(c2)[C@H]2[C@H](CCN2C(=O)c2ccncc2)[C@@H](CO)N3)cc1,0
COc1ccc2c3c([nH]c2c1)[C@@H](CO)N(C(=O)CC1CC1)CC31CCN(C(=O)CC2CC2)CC1,0
C[C@@H]1CCCCO[C@@H](CN(C)Cc2ccc3c(c2)OCO3)[C@@H](C)CN([C@H](C)CO)C(=O)c2cc(NC(=O)Nc3ccc(C(F)(F)F)cc3)ccc2O1,0
C[C@@H]1CCCCO[C@@H](CN(C)Cc2ccc(C(F)(F)F)cc2)[C@H](C)CN([C@@H](C)CO)C(=O)c2cc(NC(=O)Nc3ccc(C(F)(F)F)cc3)ccc2O1,0
COc1ccc(C#Cc2ccc3c(c2)[C@H]2[C@H](CCN2C(=O)c2ccncc2)[C@H](CO)N3)cc1,0
O=C(Nc1ccc2c(c1)OCO2)N1[C@@H]2CNC[C@H]1C2c1ccc(/C=C/c2ccccc2)cc1 (stereo partly specified),0
COc1ccc(NC(=O)N2CC[C@@H]3[C@@H](CO)N(C)c4ccc(-c5ccc(F)cc5)cc4[C@@H]32)cc1,0
OC[C@@H]1Nc2ccc(C#Cc3ccc(F)cc3)cc2[C@@H]2[C@H]1CCN2Cc1ccc2c(c1)OCO2,0
O=C(C[C@H]1CC[C@H](NS(=O)(=O)c2ccccc2)[C@@H](CO)O1)N1CCC(Cc2ccccc2)CC1,0
O=C(Nc1ccc2c(c1)OCO2)N1C[C@@H]2N[C@H](C1)C2c1ccc(C=Cc2ccccc2)cc1 (stereo partly specified),-99!
C[C@H](CO)N1C[C@H](C)[C@H](CN(C)Cc2ccc3c(c2)OCO3)OCCCC[C@H](C)Oc2ccc(NC(=O)Nc3ccc(C(F)(F)F)cc3)cc2C1=O,0
C[C@@H]1CN([C@@H](C)CO)C(=O)c2cc(NC(=O)Nc3ccc(C(F)(F)F)cc3)ccc2O[C@@H](C)CCCCO[C@H]1CN(C)Cc1ccc2c(c1)OCO2,-92
N#Cc1cccc(-c2ccc3c(c2)[C@@H]2[C@@H](CCN2Cc2ccc4c(c2)OCO4)[C@@H](CO)N3)c1,-98
C/C=C/c1ccc([C@@H]2[C@H](CO)N(CC3CC3)C23CN(C(=O)COC)C3)cc1,0
COc1cccc(-c2ccc3c(c2)[C@H]2[C@H](CCN2C(=O)Nc2ccccc2OC)[C@@H](CO)N3C)c1,0
O=C(C1CCCC1)N1CCCCN2[C@H](CO)[C@@H](c3ccc(-c4cccc(F)c4)cc3)[C@@H]2C1,0
COc1ccc2c3c(n(C)c2c1)[C@H](CO)N(Cc1ccccc1)CC31CN(S(C)(=O)=O)C1,0
